Results: PubChem BioAssay (NCI)
This is part of a sample that, as a whole, favours compounds with a hit. Of some 79,000 tested, about 15% had one in any assay. Unmarked numbers belong to inactive results. The source made the active and inactive calls. Cut-off read from the data, not from the text of the source: active = growth inhibition above about 70%; inactive = the rest.

Tests used:
[1] = NCI Yeast Anticancer Drug Screen. Data for the rad52 strain (AID 147);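 note: 0% = growth of vehicle-treated control cultures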; settings: S. cerevisiae rad52 mutant growth inhibition, hits give high values
How it was run: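 Growth of repair-deficient yeast cells was compared between compound-treated and vehicle-treated cultures to give percent inhibition.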

[2] = NCI Yeast Anticancer Drug Screen. Data for the wt1 strain (AID 149);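 note: 0% = growth of vehicle-treated wt1 cultures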; settings: S. cerevisiae wt1 strain (SPY 50644) growth inhibition, hits give high values
How it was run: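 Growth inhibition read against vehicle controls after compound exposure of the wt1 yeast strain.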

[3] = NCI Yeast Anticancer Drug Screen. Data for the rad50EPP+ strain (AID 151);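 note: 0% = growth of vehicle-treated control cultures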; settings: S. cerevisiae rad50 mutant strain, hits give high values
How it was run: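 Measured: growth inhibition of rad50EPP+ yeast. Reference: vehicle-treated controls. Screen uses strains with defined genetic alterations in DNA damage repair or cell cycle control.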

[4] = NCI Yeast Anticancer Drug Screen. Data for the mgt1 strain (AID 153); settings: S. cerevisiae mgt1 mutant growth inhibition, hits give high values
How it was run: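 Compounds were applied to mgt1 mutant yeast, and growth was then compared against vehicle-treated control cultures to give percent inhibition.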

[5] = NCI Yeast Anticancer Drug Screen. Data for the rad50 strain (AID 155);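 note: 0% = growth of vehicle-only cultures of the same strain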; settings: S. cerevisiae rad50 strain growth inhibition, hits give high values
How it was run: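 Readout: growth inhibition relative to vehicle-treated cultures. Compound exposure was carried out in a genetically defined yeast strain deficient in DNA damage repair.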

[6] = NCI Yeast Anticancer Drug Screen. Data for the mec2-1 strain (AID 157); settings: S. cerevisiae mec2-1 strain, hits give high values
How it was run: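 Compounds were applied to mec2-1 yeast cells. Their growth was then compared with that of vehicle-treated cultures to give growth inhibition.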

[7] = NCI Yeast Anticancer Drug Screen. Data for the rad14 strain (AID 159);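 note: 0% = growth of vehicle-treated control cultures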; settings: S. cerevisiae rad14 strain growth inhibition, hits give high values
How it was run: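 Growth inhibition vs vehicle controls; genetically altered yeast strain (DNA damage repair defect) treated with test compounds.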

[8] = NCI Yeast Anticancer Drug Screen. Data for the sgs1 mgt1 strain (AID 161);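 note: 0% = growth of cultures given vehicle only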; settings: S. cerevisiae sgs1 mgt1 strain, hits give high values
How it was run: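 Percent growth inhibition was derived by comparing compound-exposed mutant yeast with vehicle-exposed cultures. The strain carries alterations in DNA damage repair.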

[9] = NCI Yeast Anticancer Drug Screen. Data for the cln2 rad14 strain (AID 165);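 note: 0% = growth equal to vehicle treated cultures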; settings: S. cerevisiae cln2 rad14 strain, hits give high values
How it was run: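 Strain: cln2 rad14 yeast, altered in cell cycle control and DNA damage repair. Read-out: growth inhibition vs vehicle.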

[10] = NCI Yeast Anticancer Drug Screen. Data for the bub3 strain (AID 167); settings: S. cerevisiae bub3 mutant strain, hits give high values
How it was run: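 Readout: yeast growth inhibition, expressed relative to vehicle-only wells. The test organism is a mutant strain from a panel with lesions in DNA repair or checkpoint genes.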

[11] = NCI Yeast Anticancer Drug Screen. Data for the wt2 strain (AID 169);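 note: 0% = growth of vehicle-treated yeast cultures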; settings: S. cerevisiae wt2 strain growth inhibition, hits give high values
How it was run: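 Growth of compound-treated yeast is measured and expressed as inhibition relative to vehicle-only controls.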

[12] = NCI Yeast Anticancer Drug Screen. Data for the mlh1 strain (AID 171);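 note: 0% = growth of vehicle-treated control cultures of the same strain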; settings: S. cerevisiae mlh1 strain growth inhibition, hits give high values
How it was run: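 Test agents were incubated with yeast bearing a defined DNA damage repair or cell cycle control alteration; values are growth inhibition normalised to vehicle-treated cultures.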

[13] = NCI Yeast Anticancer Drug Screen. Data for the sgs1 strain (AID 173);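 note: 0% = growth of vehicle-only control cultures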; settings: S. cerevisiae sgs1 mutant, hits give high values
How it was run: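 Strain with an altered DNA repair or cell cycle pathway exposed to compound. Growth then measured. Value = inhibition versus vehicle control.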

[14] = NCI Yeast Anticancer Drug Screen. Data for the mlh1 rad18 strain (AID 175); settings: S. cerevisiae mlh1 rad18 strain growth inhibition, hits give high values
How it was run: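 A repair-deficient yeast strain is exposed to test compound, and growth is scored relative to vehicle-treated controls.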

[15] = NCI Yeast Anticancer Drug Screen. Data for the rad18 strain (AID 177); settings: S. cerevisiae rad18 mutant growth inhibition, hits give high values
How it was run: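 DNA-repair-defective yeast; compound treatment; growth inhibition scored against vehicle.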

[16] = at 5.0 µM (retest, dose inferred, filed as 0.5)
[17] = at 50.0 µM (retest, dose inferred, filed as 5.0)

## COC(=O)/C=C(/CC(=O)OC)C(=O)OC
[1]; at 1.2 µM
  growth inhibition: 0%
[1]; at 3.7 µM
  growth inhibition: -1%
[1]; at 11.0 µM
  growth inhibition: -1%
[1]; at 33.0 µM
  growth inhibition: -1%
[1]; at 100.0 µM
  growth inhibition: -2%
[2]; at 1.2 µM
  growth inhibition: -2%
[2]; at 3.7 µM
  growth inhibition: 0%
[2]; at 11.0 µM
  growth inhibition: -1%
[2]; at 33.0 µM
  growth inhibition: -3%
[2]; at 100.0 µM
  growth inhibition: -3%
[3]; at 1.2 µM
  growth inhibition: 2%
[3]; at 3.7 µM
  growth inhibition: -2%
[3]; at 11.0 µM
  growth inhibition: -1%
[3]; at 33.0 µM
  growth inhibition: -1%
[3]; at 100.0 µM
  growth inhibition: -3%
[4]; at 1.2 µM
  growth inhibition: -3%
[4]; at 3.7 µM
  growth inhibition: 0%
[4]; at 11.0 µM
  growth inhibition: 0%
[4]; at 33.0 µM
  growth inhibition: 0%
[4]; at 100.0 µM
  growth inhibition: -3%
[5]; at 1.2 µM
  growth inhibition: 0%
[5]; at 3.7 µM
  growth inhibition: -44%
[5]; [16]
  growth inhibition: 59%
[5]; at 11.0 µM
  growth inhibition: 4%
[5]; at 33.0 µM
  growth inhibition: -4%
[5]; [17]
  growth inhibition: 3%
[5]; at 50.0 µM
  growth inhibition: 16.6%
[5]; at 100.0 µM
  growth inhibition: -4%
[6]; at 1.2 µM
  growth inhibition: -1%
[6]; at 3.7 µM
  growth inhibition: -3%
[6]; [16]
  growth inhibition: 12%
[6]; at 11.0 µM
  growth inhibition: 1%
[6]; at 33.0 µM
  growth inhibition: 0%
[6]; [17]
  growth inhibition: 6%
[6]; at 50.0 µM
  growth inhibition: 9.4%
[6]; at 100.0 µM
  growth inhibition: -3%
[7]; at 1.2 µM
  growth inhibition: 0%
[7]; at 3.7 µM
  growth inhibition: 1%
[7]; at 11.0 µM
  growth inhibition: 2%
[7]; at 33.0 µM
  growth inhibition: 3%
[7]; at 100.0 µM
  growth inhibition: -1%
[8]; [16]
  growth inhibition: 90% (active)
[8]; [17]
  growth inhibition: 15%
[8]; at 50.0 µM
  growth inhibition: -8.4%
[9]; [16]
  growth inhibition: 15%
[9]; [17]
  growth inhibition: -1%
[9]; at 50.0 µM
  growth inhibition: 77.8% (active)
[10]; at 1.2 µM
  growth inhibition: -4%
[10]; at 3.7 µM
  growth inhibition: -3%
[10]; [16]
  growth inhibition: 9%
[10]; at 11.0 µM
  growth inhibition: -2%
[10]; at 33.0 µM
  growth inhibition: -2%
[10]; [17]
  growth inhibition: 15%
[10]; at 50.0 µM
  growth inhibition: -15.2%
[10]; at 100.0 µM
  growth inhibition: -1%
[11]; at 1.2 µM
  growth inhibition: -3%
[11]; at 3.7 µM
  growth inhibition: 8%
[11]; at 11.0 µM
  growth inhibition: 0%
[11]; at 33.0 µM
  growth inhibition: -1%
[11]; at 100.0 µM
  growth inhibition: -1%
[12]; at 1.2 µM
  growth inhibition: -2%
[12]; at 3.7 µM
  growth inhibition: -1%
[12]; at 11.0 µM
  growth inhibition: 0%
[12]; at 33.0 µM
  growth inhibition: 0%
[12]; at 100.0 µM
  growth inhibition: -2%
[13]; at 1.2 µM
  growth inhibition: 0%
[13]; at 3.7 µM
  growth inhibition: 1%
[13]; at 11.0 µM
  growth inhibition: 3%
[13]; at 33.0 µM
  growth inhibition: 2%
[13]; at 100.0 µM
  growth inhibition: 3%
[14]; [16]
  growth inhibition: 33%
[14]; [17]
  growth inhibition: 1%
[14]; at 50.0 µM
  growth inhibition: 10.8%
[15]; at 1.2 µM
  growth inhibition: 3%
[15]; at 3.7 µM
  growth inhibition: 2%
[15]; at 11.0 µM
  growth inhibition: 1%
[15]; at 33.0 µM
  growth inhibition: 1%
[15]; at 100.0 µM
  growth inhibition: -4%
